Where “and” joins values, the source holds several entries; their conditions need not be identical. Identical values can stand only once. The panel holds about 83,000 compounds, 20% with a hit somewhere; the sample as a whole holds those more often.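 Growth was measured after 48 h exposure to one concentration of compound in 96-well plates. Values under 10 count as active.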 Unmarked numbers belong to inactive results. Calls of active or inactive are those of the source.

Some test systems named below: SW-620 colon; MCF7 breast; HCT-116 colon; HCC-2998 colon; KM12 colon; BT-549 breast.
Assay in all cases: NCI-60 one-dose screen, 48 h (100 = growth as untreated, 0 = no growth, -100 = all killed)
The subject of a further test is T-47D breast. The note with it: 10 µM.

With `O=S(=O)(c1cc(Cl)ccc1O)c1cc(Cl)ccc1O`, the growth in the test with T-47D breast was 67%; in the test with SW-620 colon (10 µM), 86.3%; in the test on MCF7 breast (10 µM), 92.9%; with HCT-116 colon (10 µM), 77.1%; in the test with HCC-2998 colon (10 µM), 99.5%; in the test with KM12 colon (10 µM), 98.1%.

For the molecule `S=P(N1CC1)(N1CC1)N1CC1`, the growth was 102% and 85.8% with BT-549 breast (10 µM); 47.5% with BT-549 breast (100 µM); 110% and 93.6% with SW-620 colon (10 µM); 73% with SW-620 colon (100 µM); 69.5% in the test with MCF7 breast (10 µM); 29.3% in the test with MCF7 breast (100 µM). The growth was 95.9% and 73.8% in the test with HCT-116 colon (10 µM); 51.3% in the test with HCT-116 colon (100 µM); 109% with HCC-2998 colon (10 µM); -5.61% (active) in the test with HCC-2998 colon (100 µM); 111% and 104% in the test on KM12 colon (10 µM); 83% in the test with KM12 colon (100 µM).

As to `COc1cccc(C(c2cc3c(cc2O)OCO3)N2CCOCC2)c1OC` (centres undefined), the growth with BT-549 breast (10 µM) was 94.7%; in the test on SW-620 colon (10 µM), 102%; in the test on MCF7 breast (10 µM), 96.5%; in the test on HCT-116 colon (10 µM), 102%; in the test on HCC-2998 colon (10 µM) it was 113%; in the test on KM12 colon (10 µM), 108%.

For `COc1ccc2oc(-c3ccc(Cl)cc3)c(N3CCN(C)CC3)c2c1`, the growth in the test on BT-549 breast (10 µM) was 134%; in the test on SW-620 colon (10 µM), 0.0094% (active); with MCF7 breast (10 µM) it was -75.8% (active); in the test with HCT-116 colon (10 µM) it was 22.4%; in the test on HCC-2998 colon (10 µM), -12.4% (active); in the test on KM12 colon (10 µM), -46.6% (active).

Regarding `O=c1[nH]cc(/C=N\Nc2ccccc2)c(=O)[nH]1`, the growth is 82.5% with BT-549 breast (10 µM); 46.6% in the test on SW-620 colon (10 µM); 56.1% in the test with MCF7 breast (10 µM); 57% in the test on HCT-116 colon (10 µM); 76.9% with HCC-2998 colon (10 µM); 37.9% with KM12 colon (10 µM).

In the case of `CO[C@@]12[C@H](COC(N)=O)C3=C(C(=O)C(C)=C(N)C3=O)N1C[C@@H]1N[C@@H]12`, the growth in the test on MCF7 breast (25 µM) was -17.6% (active) and -61.3% (active).

Turning to `CN(C)CCNc1cccc2sc3ccc(O)cc3c(=O)c12`, the growth is 65.8% in the test on BT-549 breast (10 µM); 24.5% in the test with SW-620 colon (10 µM); 27.8% in the test on MCF7 breast (10 µM); 25.3% in the test on HCT-116 colon (10 µM); 17.9% with HCC-2998 colon (10 µM); 24.7% in the test on KM12 colon (10 µM).

Consider `CN(CC(=O)O)c1ccc(/C=C/c2ccnc3ccccc23)cc1`, for which the growth with BT-549 breast (10 µM) was 65.3%; in the test on SW-620 colon (10 µM), 84.3%; in the test with MCF7 breast (10 µM), 31.8%; with HCT-116 colon (10 µM), 89.4%; in the test on HCC-2998 colon (10 µM) it was 91.9%; with KM12 colon (10 µM) it was 85.2%.

For the molecule `Clc1c(Cl)c(Cl)c2c(nnn2C2CCCO2)c1Cl` (centres undefined), in the test on MCF7 breast (100 µM), the growth was 3.55% (active) and -84.2% (active).

For `O=C(CCc1ccccc1)ON1C(=S)C(c2ccccc2)(c2ccccc2)N=C1Sc1ccccc1`, the growth with MCF7 breast (100 µM) is 1.09% (active) and 4.44% (active).

Take `COc1ccc(C(C#N)=C2C=CC(=NO)C=C2)cc1`: the growth in the test on BT-549 breast (10 µM) was 106%; in the test on SW-620 colon (10 µM), 12.1%; in the test with MCF7 breast (10 µM) it was 14.1%; in the test with HCT-116 colon (10 µM) it was -37.2% (active); in the test on HCC-2998 colon (10 µM) it was 105%; in the test on KM12 colon (10 µM), -24.7% (active).

Turning to `O=C(CNS(=O)(=O)Cc1ccccc1)NNc1ccccc1`, the growth in the test on BT-549 breast (10 µM) is 82.9%; with MCF7 breast (10 µM) it was 76.5%; in the test on HCT-116 colon (10 µM) it was 55.6%; in the test with HCC-2998 colon (10 µM), 70.5%; in the test on KM12 colon (10 µM) it was 15%.

Consider `N#CC(=S)Nc1cccc(Cl)c1`, for which the growth in the test on MCF7 breast (100 µM) is 0.126% (active) and -100% (active).

For `O=C1c2cccc3cc([N+](=O)[O-])cc(c23)C(=O)N1CCN1CCCC1`, the growth is 3.71% (active) in the test on BT-549 breast (10 µM); -4.97% (active) in the test on SW-620 colon (10 µM); 1.22% (active) with MCF7 breast (10 µM); -37.6% (active) with HCT-116 colon (10 µM); -69.6% (active) with HCC-2998 colon (10 µM); 1.61% (active) in the test with KM12 colon (10 µM).

Turning to `Cn1c2nc3ccccc3c-2nc2ccccc21`, the growth was 90.5% and 92.6% in the test with BT-549 breast (10 µM); 79% and 90% with SW-620 colon (10 µM); 77.3% and 67.5% with MCF7 breast (10 µM); 92.7% and 80.9% in the test on HCT-116 colon (10 µM); 118% and 102% in the test with HCC-2998 colon (10 µM); 92.4% and 83.5% in the test with KM12 colon (10 µM).

For `CN(C)c1ccc(/C=C/c2ccnc3ccccc23)cc1N`, the growth in the test with BT-549 breast (10 µM) is 60.3%; in the test with SW-620 colon (10 µM), 78.4%; with MCF7 breast (10 µM), 62.9%; in the test with HCT-116 colon (10 µM) it was 49.3%; in the test on HCC-2998 colon (10 µM), 104%; with KM12 colon (10 µM), 61.5%.

Consider `C=C(C)[C@@H]1CCc2c(O)c(O)c(=O)cc(C)c2C1`, for which the growth in the test with MCF7 breast (100 µM) was -84.1% (active) and -67.9% (active).

Consider `O=C1C(Cl)=C(Cl)C(Cl)(Cl)C(Cl)C1(Cl)Cl` (centres undefined), for which the growth was 96.4% in the test with BT-549 breast (10 µM); 105% in the test with SW-620 colon (10 µM); 96.8% with MCF7 breast (10 µM); 102% in the test with HCT-116 colon (10 µM); 106% in the test on HCC-2998 colon (10 µM); 109% with KM12 colon (10 µM).

As to `Cc1cc(C)c(N2C(=O)CC(Sc3ccccc3N)C2=O)c(C)c1` (centres undefined), the growth was 96.2% in the test with BT-549 breast (10 µM); 55.9% with SW-620 colon (10 µM); 31.7% in the test on MCF7 breast (10 µM); 79.2% in the test on HCT-116 colon (10 µM); 50.9% in the test on KM12 colon (10 µM).

For the molecule `NCc1c(O)ccc2ccccc12`, the growth in the test on BT-549 breast (10 µM) is 101%; with SW-620 colon (10 µM) it was 107%; with MCF7 breast (10 µM), 95.3%; in the test on HCT-116 colon (10 µM), 102%; in the test on HCC-2998 colon (10 µM) it was 102%; with KM12 colon (10 µM), 96%.

As for `O=Nc1ccc(Nc2ccccc2)cc1`, the growth with BT-549 breast (10 µM) is 78.8%; in the test with SW-620 colon (10 µM), 70.1%; in the test with MCF7 breast (10 µM), 67.2%; in the test on HCT-116 colon (10 µM) it was 78.4%; with HCC-2998 colon (10 µM), 93.8%; in the test on KM12 colon (10 µM), 93.3%.

Take `COc1ccc(N)c2c1C(=O)c1ccccc1C2=O`: the growth was 106% with SW-620 colon (10 µM); 95.2% in the test on MCF7 breast (10 µM); 102% in the test with HCT-116 colon (10 µM); 105% in the test with HCC-2998 colon (10 µM); 102% in the test with KM12 colon (10 µM).

Turning to `O=C(NC(=S)Nc1ccccn1)c1ccccc1`, the growth with BT-549 breast (10 µM) was 77.1%; in the test on SW-620 colon (10 µM), 96.1%; with MCF7 breast (10 µM), 24.3%; in the test on HCT-116 colon (10 µM), 87.9%; in the test on KM12 colon (10 µM), 97%.

`CCOC(=O)[C@]1(Br)CC[C@@]1(Br)C(=O)OCC`: the growth in the test on BT-549 breast (10 µM) is 123%; in the test with SW-620 colon (10 µM), 76.2%; with MCF7 breast (10 µM), 93.4%; in the test on HCT-116 colon (10 µM), 88.9%; with HCC-2998 colon (10 µM), 124%; in the test on KM12 colon (10 µM), 142%.

For `CCC(=O)Oc1ccc(/C=N/NC(N)=S)nc1`, the growth in the test on BT-549 breast (10 µM) is 51.2%; in the test on SW-620 colon (10 µM) it was 49.5%; with MCF7 breast (10 µM), 22.5%; with HCT-116 colon (10 µM), 42%; in the test with KM12 colon (10 µM), 60.5%.

For `COc1cc2c(cc1C[N+](C)(C)CSc1ccccc1)-c1ccccc1CC2`, in the test on MCF7 breast (100 µM), the growth is -75.8% (active) and -73.3% (active).

As for `Cc1cc(N=C2C=CC(=[N+](C)C)C=C2)c(N)cc1N`, the growth in the test on BT-549 breast (10 µM) was 96.3%; with SW-620 colon (10 µM) it was 84.9%; in the test on MCF7 breast (10 µM), 68.8%; with HCT-116 colon (10 µM), 82.2%; with HCC-2998 colon (10 µM), 60.8%; in the test on KM12 colon (10 µM), 89%.

Take `CCC(C)(c1ccc(O)c(C)c1)c1ccc(O)c(C)c1`: the growth with BT-549 breast (10 µM) was 192%; with SW-620 colon (10 µM) it was 111%; in the test on MCF7 breast (10 µM), 111%; in the test with HCT-116 colon (10 µM) it was 94%; in the test with HCC-2998 colon (10 µM), 107%; with KM12 colon (10 µM), 94.6%.
